# Measurements: ChEMBL document CHEMBL1201862, “PubChem BioAssay data set” (2004)
# In all, about 58,000 […] went through this assay and about 3,600 (6.2%) were called active. Rule as the data show it: active = GI50 up to about 1.1 µM and inactive = higher. The list is a sample of the results. Measured potencies and affinities stand elsewhere.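 Each compound was tested at five concentrations against cells in 96-well plates for 48 hours. Here, GI50 denotes the concentration required for 50% inhibition of growth.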
# System: OVCAR-8
# Assay: NCI tumour cell line growth inhibition, 48 h
row,Substance,GI50 [µM]
1,"[Bis(aminomethyl)dimethylsilane]tetrachloroplatinum(IV), CHEMBL2146190",12
2,"mu-(1,7-nanodiamine-N,N')bis-(cis-aminedichloroplatimum (II)), CHEMBL2146215",52.6
3,"CISPLATIN, CHEMBL11359",4.52
4,"[Bis(aminomethyl)diethylsilane]tetrachloroplatinum(IV), CHEMBL2146203",3.53
5,"[Bis(aminomethyl)ethylmethylsilane]tetrachloroplatinum(IV), CHEMBL2146192",3.7
6,"[Bis(aminomethyl)tetramethylenesilane]tetrachloropaltinum(IV), CHEMBL2146189",6.01
7,"cis-Bis[[(trimethylsilyl)methyl]amino]tetrachloroplatinum(IV), CHEMBL2146191",2.44
8,"[Bis(aminomethyl)dimethylsilane]dichloroplatinum (II), CHEMBL2146201",29.8
9,"[Bis(aminomethyl)pentamethylenesilane]tetrachloropaltinum(IV), CHEMBL2146204",2.17
10,"[Bis(aminomethyl)tetramethylenesilane]dichloropaltinum(II), CHEMBL2146205",17
11,"[Bis(aminomethyl)pentamethylenesilane]dichloropaltinum(II), CHEMBL2146202",2.05
